PubChem BioAssay AID2391 (Southern Research Specialized Biocontainment Screening …, 2010)
The whole screen tested about 310,000 compounds, of which about 410 (0.13%) were called active. Not shown: some 2% with an inconclusive outcome. No rule for the calls is given here. Not all results are given here. Potency and affinity values are given separately.

experiment: RSV antiviral activity via CPE protection, HEp-2 cells, primary 10 µM value included (AID 2391); conditions: RSV-induced CPE inhibition, at 10 µM, hits give high values

CPE inhibition, inactive:
[O-]/[N+](=C/c1ccco1)c1ccccc1 2.24%
COc1cccc(NC(=O)c2ccccc2C(F)(F)F)c1 1.62%
O=C(c1ccc(Cl)c(S(=O)(=O)N2CCOCC2)c1)N1CCOCC1 -0.1%
CCCCOC(=O)c1ccc(NC(=O)c2ccc(F)cc2F)cc1 3.03%
CCOC(=O)c1sc(NC(=O)Cc2ccc(F)cc2)nc1C 17.9%
NC(=O)CCN1CCN(Cc2nc(C(c3ccccc3)c3ccccc3)no2)CC1 -0.36%
O=S(=O)(Nc1nc2ccccc2s1)c1cnc(Cl)c(Br)c1 0.69%
O=c1[nH]c(C2CCCN(S(=O)(=O)c3ccccc3)C2)nc2c1nnn2Cc1ccccc1F (centres undefined) 3.4%
Cc1ccc(Cn2nnc3c(=O)[nH]c(C4CCCN(S(=O)(=O)c5ccc(F)cc5)C4)nc32)cc1 (centres undefined) 5.93%
COC(=O)c1ccccc1S(=O)(=O)N1CCCC(c2nc3c(nnn3Cc3ccc(C)cc3)c(=O)[nH]2)C1 (centres undefined) 10.4%
O=c1[nH]c(C2CCCN(S(=O)(=O)c3ccccc3)C2)nc2c1nnn2Cc1cccc(Cl)c1 (centres undefined) 43%
Cc1ccc(Cn2nnc3c(=O)[nH]c(C4CCCN(S(=O)(=O)c5ccccc5)C4)nc32)cc1 (centres undefined) 13%
Cc1ccc(Cn2nnc3c(=O)[nH]c(C4CCCN(S(=O)(=O)c5ccccc5F)C4)nc32)cc1 (centres undefined) 4.65%
COC(=O)c1ccc(Cn2nnc3c(=O)[nH]c(C4CCCN(S(=O)(=O)c5ccccc5Cl)C4)nc32)cc1 (centres undefined) 2.61%
O=c1[nH]c(C2CCCN(S(=O)(=O)c3ccccc3)C2)nc2c1nnn2Cc1ccc2c(c1)OCCO2 (centres undefined) 60.4%
CN1CCN(/C(=N\O)c2nonc2N)CC1 -0.46%
Cc1ccc(-c2[nH]c3cc(C(=O)NCCCn4ccnc4)ccc3c(=O)c2O)cc1 1.07%
O=C(CCN1C(=O)S/C(=C\C=C\c2ccccc2)C1=O)Nc1ccc(O)cc1 -1.82%
CCOC(=O)CC(NC(=O)C(CC)c1ccccc1)c1ccccc1Cl (centres undefined) 3.39%
COc1ccc(N2CCN(S(=O)(=O)c3ccc(OC)c(C(=O)N4CCOCC4)c3)CC2)cc1 0.25%
COc1ccccc1C(=O)C1CCCN(C(=O)c2ccccn2)C1 (centres undefined) 2.51%
Cc1ccc(CN(C)C(=O)COC(=O)CSc2ccc(C(N)=O)cc2[N+](=O)[O-])cc1 -0.57%
COC(=O)c1ccc(NC(=O)c2ccccc2-c2ccccc2C(=O)O)cc1 0.77%
CCCCCCC(=O)Nc1c2c(nc3ccccc13)N(C)CC2 0.9%
O=C(Nc1ccc(F)cc1F)N1CCCC(c2nc(-c3ccc(F)cc3)no2)C1 (centres undefined) 14.7%
O=C(Nc1cccc(Cl)c1)Nc1nnc(CC2=CCCCC2)s1 5.11%
CCOc1ccc(S(=O)(=O)N(C)CC(=O)NCc2ccccn2)cc1Cl 1.39%
COCCN1C(=O)C(CC(=O)Nc2ccc(C(C)=O)cc2)SC1=Nc1ccccc1 (centres undefined) 2.47%
COCCN1C(=O)C(CC(=O)Nc2ccc(C(=O)O)cc2)SC1=Nc1ccccc1 (centres undefined) 1.29%
COc1ccc(OCc2n[nH]c(=S)n2Cc2ccco2)cc1 2.67%
O=C1CCCC2=C1C(c1ccc(Cl)cc1)C1C(=O)c3ccccc3C1=N2 (centres undefined) 58.3%
Cc1ccc(C2C3=C(CCCC3=O)N=C3c4ccccc4C(=O)C32)cc1 (centres undefined) 11.5%
CCOc1nc(Nc2ccc(OC)cc2)nc(N2CCOCC2)n1 2.38%
COc1ccc(C(=O)/C=C/NCc2ccc(F)cc2)cc1OC 4.99%
Cc1ccc(C)c(S(=O)(=O)N2CCCOC2CNC(=O)C(=O)NCc2cccs2)c1 (centres undefined) 1.48%
CCN(CC)c1ccc(CN(C(=O)c2cccs2)C2CCS(=O)(=O)C2)cc1 (centres undefined) 1.38%
COc1ccc(NC(=O)Nc2cc3oc4ccccc4c3cc2OC)cc1 9.45%
COc1cc2c(cc1NC(=O)Nc1ccc(C)cc1)oc1ccccc12 33%
CCS(=O)(=O)Nc1ccc(C2=NN(S(=O)(=O)CC)C(c3cccs3)C2)cc1 (centres undefined) 2.5%
Cc1ccc(CS(=O)Cc2ccc(C(=O)NCC(C)c3ccccc3)o2)cc1 (centres undefined) 1.69%
COCCCNC(=O)CN(c1cc(Cl)ccc1OC)S(C)(=O)=O 0.7%
O=C(O)c1ccc(-c2nc(-c3ccccc3Cl)cs2)cc1 15.1%
C=CCNC(=O)c1ccc(-c2nc(-c3ccc(Cl)cc3Cl)cs2)cc1 3.05%
CCOc1ccc(C(C(=O)NC2CCCC2)N(CCOC)C(=O)CNC(=O)c2ccco2)cc1 (centres undefined) 0.14%
CCN(c1ccccc1)S(=O)(=O)c1ccc(Cl)c(NC(=O)CSc2nncn2C)c1 4.02%
CS(=O)(=O)c1ccc(Cl)c(NC(=O)CSc2n[nH]c(N)n2)c1 -0.18%
CCC(C)NCC(=O)Nc1cc(S(=O)(=O)N(CC)c2ccccc2)ccc1Cl (centres undefined) 10.6%
CCN(c1ccccc1)S(=O)(=O)c1ccc(OC)c(NC(=O)Cc2ccc(OC)c(OC)c2)c1 8.13%
Nc1nc(SCC(=O)Nc2cc(S(=O)(=O)N3CCOCC3)ccc2Cl)n[nH]1 0.46%
CCN(c1ccccc1)S(=O)(=O)c1ccc(Cl)c(NC(=O)CSc2nnc(C)s2)c1 17.6%
CCN(c1ccccc1)S(=O)(=O)c1ccc(Cl)c(NC(=O)CSc2nncs2)c1 14.1%
CCN(c1ccccc1)S(=O)(=O)c1ccc(OC)c(NC(=O)Cc2ccc(F)cc2)c1 13.4%
CCC(=O)NC(=S)Nc1ccc2oc(-c3ccc(OC)cc3)nc2c1 -0.44%
Cc1[nH]c2c(Cl)cccc2c(=O)c1CN1CCCCCC1 -1.59%
CC(=O)c1ccc(C(=O)NC2CCCN(Cc3ccccc3F)C2)cc1 (centres undefined) -0.91%
Cc1nc(N)nc(N/N=C/c2c(F)cccc2Cl)n1 0.02%
O=C1CS/C(=N/N=C\c2ccn[nH]2)N1 6.91%
Cc1c(C(=O)O)cccc1-c1ccc(/C=N/n2cnnc2)o1 0.79%
COc1ccc(C(=O)OCC(=O)N(C)C2CCS(=O)(=O)C2)cc1Br (centres undefined) 1.57%
CCOC(=O)c1c(CC(C)C)csc1NC(=O)COC(=O)c1cc(OC)c(OC)cc1[N+](=O)[O-] 3.28%
Cc1cc(C(=O)O[C@H]2[C@H](Cc3ccccc3)NS(=O)(=O)[C@H]3C[C@@H]4C=C[C@]23O4)ccc1[N+](=O)[O-] 1.3%
C[C@@H]1NS(=O)(=O)[C@H]2C[C@@H]3C=C[C@]2(O3)[C@H]1OC(=O)Nc1ccc(C(F)(F)F)cc1[N+](=O)[O-] 0.31%
CCN(Cc1ccccc1)C(=O)Cc1c[nH]c2ccccc12 4.41%
Cc1ccc(-c2ccc(/C=N/NC(=S)Nc3ccccc3)o2)cc1[N+](=O)[O-] 17.4%
O=[N+]([O-])c1ccc(-c2ccc(/C=N/O)o2)cc1 11.6%
CC(=O)Nc1ccc(NC(=O)CSc2ccc(-c3ccc4c(c3)OCO4)nn2)cc1 3.37%
CCOC(=O)C1CCCN(c2c(Nc3ccc(C)c(C)c3)c(=O)c2=O)C1 (centres undefined) 1%
COc1cccc(OCCCN2CCN(S(=O)(=O)c3ccc(NC(C)=O)cc3)CC2)c1 3.71%
CCc1c(C(=O)Nc2cc(C)cc(C)c2)[nH]c(C)c1C(C)=O 2.64%
COc1ccc(C(CNC(=O)COc2ccccc2)N2CCCCC2)cc1 (centres undefined) 0.71%
COc1ccc(C(CNC(=O)Cc2ccccc2)N2CCCCC2)cc1 (centres undefined) -0.35%
NC(=O)c1ccsc1NC(=O)COC(=O)c1nc(Cl)ccc1Cl -1.24%
c1ccc(N2CCN(c3nc4ccccc4[nH]3)CC2)nc1 -2.6%
c1ccc2[nH]c(CN3CCCCCC3)nc2c1 0.95%
Oc1ccc(N2CCN(Cc3nc4ccccc4[nH]3)CC2)cc1 13.2%
COc1ccccc1N1CCN(Cc2nc3ccccc3[nH]2)CC1 1.74%
COC(CNS(=O)(=O)c1cccc2nonc12)OC 3.28%
CCN(CC(=O)Nc1c(F)cccc1F)C(=O)c1ccc(N2CCCCC2)c([N+](=O)[O-])c1 5.38%
Cc1csc(NC(=O)c2ccc[nH]c2=O)n1 0.61%
COc1ccc(OCCOC(=O)C(C)NS(=O)(=O)c2ccc(NC(C)=O)cc2)cc1 (centres undefined) 0.13%
CCOC(=O)N1CCN(CC(=O)Nc2nc3ccc(OC)cc3s2)CC1 10.2%
O=c1c2ccccc2nc(SCc2ccc([N+](=O)[O-])cc2)n1CCCO 4.2%
CCn1c(SCC#N)nc2ccccc2c1=O 1.07%
Cn1c(SCC#N)nc2ccccc2c1=O 2.04%
CCC(Sc1nc2ccccc2c2nc3ccccc3n12)C(=O)NCc1ccco1 (centres undefined) -0.18%
O=C(CSc1nc2ccccc2n1CC(=O)NCc1ccccc1)NCc1ccco1 -0.09%
Cc1cccc(C(=O)O/N=C/c2c(N3CCOCC3)n(C)c3ccccc23)c1 -0.89%
COC(=O)Cc1c(C)c2ccc(OC3CCCCC3=O)cc2oc1=O (centres undefined) 6.9%
CN(C)c1ccc(NC(=O)CSc2nc(C3CC3)nc3ccccc23)cc1 3.13%
